High-throughput results (PubChem)
Most compounds without a hit are left out; they make up all but 32% or so of the library.
PostGolgi yeast: phenotypic screen on post-Golgi transport, primary screen; post-Golgi transport phenotypic cell assay; inhibition, % at 10 µM; 0.9% of 98,000 active; AID 739, 2007;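 note: yeast cells grown in 1536-well plates; yeast grown about 18 h at 30C before absorbance read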
CYP2C9 act: human CYP2C9 activators, primary screen, biochemical, luminescence. activation factor at 5 µM. 1.4% of 96,000 active. recombinant CYP2C9, luciferin-H conversion; stronger effect = higher value; factor 1 = untreated enzyme, 0 = blocked. Cytochrome P450 2C9 (Homo sapiens), P11712;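 active = activation factor of 2 or more for CYP2C9 at a 5 µM dose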;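 note: 0 = sulfaphenazole-blocked wells and 1 = vehicle-only wells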
CYP2C19 activ: human CYP2C19 activators, primary screen, biochemical, luminescence; activation factor at 5 µM; 96,000 tested, under 10 active; AID 1025, 2008; Cytochrome P450 2C19 (Homo sapiens), P33261; recombinant CYP2C19, luciferin-H EGE luminescence; stronger effect = higher value; 0 = fully inhibited enzyme, 1 = untreated enzyme;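 active = activation factor of at least 2 at 5 µM in the primary screen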;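 note: 0 = wells with 2.5 mM tranylcypromine and 1 = vehicle-only wells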
Target sequence (P33261 whole entry, looked up): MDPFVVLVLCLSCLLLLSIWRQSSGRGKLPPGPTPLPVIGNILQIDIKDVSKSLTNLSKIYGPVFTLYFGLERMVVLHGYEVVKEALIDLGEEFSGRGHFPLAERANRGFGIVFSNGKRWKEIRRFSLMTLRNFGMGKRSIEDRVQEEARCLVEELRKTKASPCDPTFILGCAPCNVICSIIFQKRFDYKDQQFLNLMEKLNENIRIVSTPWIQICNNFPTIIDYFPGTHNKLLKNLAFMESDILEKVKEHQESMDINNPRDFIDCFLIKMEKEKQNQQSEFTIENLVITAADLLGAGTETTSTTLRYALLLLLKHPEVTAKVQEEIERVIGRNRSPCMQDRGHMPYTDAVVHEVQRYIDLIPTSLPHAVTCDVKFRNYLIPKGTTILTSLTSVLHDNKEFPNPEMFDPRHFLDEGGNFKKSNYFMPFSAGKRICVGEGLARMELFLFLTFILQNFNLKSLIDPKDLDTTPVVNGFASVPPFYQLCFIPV
CYP2C19 inh: blockers of cytochrome P450 2C19 activity – biochemical, luminescence, ADME assay, primary screen. CYP2C19 Supersomes, luciferin-H EGE luminescence, 30 min. inhibition, % at 5 µM. 21% of 96,000 active. AID 778, 2007;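 active = CYP2C19 inhibition above a set limit at 5 µM in the primary screen, cut at about 50% in these data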;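 note: plate controls were negative control wells for no effect and 2.5 mM tranylcypromine positive control for full effect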
CYP2C9 inh: blockers of cytochrome P450 2C9 activity – biochemical, luminescence, ADME assay, primary screen; P11712; CYP2C9 Supersomes, luciferin-H conversion; inhibition, % at 5 µM; 20% of 96,000 active; AID 777, 2007;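 active = blocking of liver enzyme CYP2C9 beyond about 50% at 5 µM, limit read from the data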
PostGolgi ctrl: growth inhibition of yeast control strain, primary screen, counter-screen for post-Golgi transport modulator project; efflux-deficient yeast background strain, growth absorbance A615, 16 h; inhibition, % at 10 µM; 5% of 98,000 active; AID 738, 2007
Active calls of the source: *; / = no result shown. Cut-off read from the data, not from the text of the source, unless noted: active = inhibition above about 30%; inactive = the rest.

SMILES	PostGolgi yeast	CYP2C9 act	CYP2C19 activ	CYP2C19 inh	CYP2C9 inh	PostGolgi ctrl
Cc1cc(-c2ccc(Cl)cc2)c(C#N)c(N)n1	6	0.8	0.8	23	16	6
CCC(c1nnnn1Cc1ccc2c(c1)OCO2)N1CCN(c2ccc(F)cc2)CC1 (configuration not stated)	6	0.1	0.6	43	87*	10
CCOC(=O)C1(S(=O)(=O)c2ccccc2)CCN(Cc2ccc(Cl)cc2)CC1	-9	0.7	0.5	46	30	1
CCN(CC)C(=O)/C(=C\c1ccc(Br)cc1)NC(=O)c1ccccc1OC	-2	0.3	0.7	28	73*	28
Cc1csc(NC(=O)c2ccc(C)c(S(=O)(=O)N3CCCCC3)c2)n1	5	0.7	0.9	14	27	0
CCn1c(SCC(=O)N2CCCc3ccccc32)nc2cccnc21	9	0.8	0.6	36	24	0
O=C(NCc1ccco1)C1CC(c2c(Cl)cccc2Cl)=NO1 (configuration not stated)	-1	2.3*	0.7	32	-134	-6
O=c1c2ccccc2cnn1-c1ccc2ccccc2c1	10	1	1	2	3	15
O=C(NCc1cccc(C(F)(F)F)c1)C1CC(c2c(Cl)cccc2Cl)=NO1 (configuration not stated)	-8	0.6	0.2	78*	43	34*
CCC(C)[C@H](Nc1nc(-c2ccccc2)nc2c1oc1ccccc12)C(=O)O (some centres not stated)	-3	1	1	3	2	6
Cc1nn2c3c(cnc2c1-c1ccccc1)C(=O)CC(c1ccccc1)C3 (configuration not stated)	1	0.5	0.6	36	54*	2
CC(=O)Nc1cccc(-c2csc(Nc3ccccn3)n2)c1	-15	0.7	1	1	34	12
O=C(NCCC1=CCCCC1)C1CCN(S(=O)(=O)c2cccc3cccnc23)CC1	1	1	0.7	32	-4	15
COc1cccc(C(=O)N2CCCC(c3nc(-c4cccs4)no3)C2)c1 (configuration not stated)	1	0.3	0.1	86*	68*	10
COCCNC(=O)NC(=O)COC(=O)c1cc([N+](=O)[O-])ccc1Sc1nc(C)cs1	5	0.8	1	4	21	23
COC(=O)c1cc(OC)c(OC)cc1NC(=O)CSc1nnnn1Cc1ccccc1	-6	0.2	0.3	75*	82*	38*
Cc1ccc(NC(=O)c2ccccc2O)cc1	5	/	/	/	/	25
COc1ccc(OCCn2c(C)c(/C=N/n3cnnc3)c3ccccc32)cc1	15	0.3	0.2	76*	75*	14
Nc1nnnn1N=C1CCCCC1	11	1	0.9	6	-3	-3
CCOC(=O)c1cnc(-n2nc(C)cc2C)nc1NCCc1ccccc1	6	0.1	0.2	83*	92*	39*
Cc1ccccc1OCC(=O)NC(=S)Nc1ccc2c3c(cccc13)CC2	-4	1.1	1.1	-5	-12	-2
COc1ccc(CN2CCC(CNC(=O)NC3CCCCC3)CC2)cc1	6	1	1	4	-1	-2
COc1ccc(O)c(-c2c(-c3ccc(Cl)cc3)n[nH]c2C)c1	-4	0.3	0	99*	72*	26
Cc1nc(C)c(-c2csc(NCc3ccco3)n2)s1	0	2.7*	0.3	69*	-169	1
Nc1cc(C(=O)OCC(=O)N2CCCC2)ccc1Cl	6	0.6	0.8	18	41	32*
SMILES	PostGolgi yeast	CYP2C9 act	CYP2C19 activ	CYP2C19 inh	CYP2C9 inh	PostGolgi ctrl
O=C(NCc1cccs1)c1ccc2c(c1)OCCO2	0	0.9	1	4	6	9
COc1ccccc1C(=O)Nc1nnc(-c2ccc3c(c2)CCCC3)o1	15	2.1*	0.2	75*	-107	27
O=C1CN(C(=O)CSc2nnc(-c3ccccc3)n2Cc2ccc3c(c2)OCO3)c2ccccc2N1	38*	0.6	0.4	63*	37	-2
Cn1cnc2c1c(=O)n(Cc1ccc(F)cc1Cl)c(=O)n2C	19	1.1	0.8	22	-6	22
COc1ccccc1-n1c(-c2ccc(NS(C)(=O)=O)cc2)n[nH]c1=S	7	0.8	0.9	9	17	14
O=C(NCc1cccnc1)C1c2ccccc2C(=O)N1Cc1ccco1 (configuration not stated)	-16	0.8	0.2	78*	21	0
Cn1c(=O)oc2cc(S(=O)(=O)NCc3ccccn3)ccc21	-1	1	0.8	24	-5	2
CCCC(C)C(=O)Nc1nnc(C)s1 (configuration not stated)	-3	1.2	1	-1	-18	3
CC1Cc2ccccc2N1C(=O)COC(=O)c1ccc(S(=O)(=O)N(C)C)cc1 (configuration not stated)	30*	1.2	1	2	-15	11
COc1ccc(-c2noc(CCC(=O)Nc3ccc4c(c3)OCCO4)n2)cc1	13	0.2	0.3	66*	76*	24
COc1ccc(CCN(Cc2cc3cccc(C)c3[nH]c2=O)C(=O)NC2CCCCC2)cc1OC	-6	0.3	0.3	66*	75*	-11
C=COCCNC(=O)Nc1ccc(Cl)cc1Cl	-7	0.9	0.9	10	9	-1
CCCNC(=S)Nc1ccc(Br)cc1	-4	0.7	0.6	44	30	6
CN(C)S(=O)(=O)c1cccc(NC(=O)Cn2cnc3ccccc3c2=O)c1	-3	0.2	0.6	43	84*	-3
CCOc1ccccc1C(=O)NC(C(=O)OCC(=O)Nc1nnc(-c2ccccc2)o1)C(C)C (configuration not stated)	20	0.8	0.8	16	20	6
CC1CCCCN1C(=O)CSc1ccc(-c2ccc(F)cc2)nn1 (configuration not stated)	-5	0.7	0.4	61*	35	45*
Fc1ccc(Cn2ccc(-c3cnc(-c4ccccc4)s3)n2)cc1	-7	0	0.1	92*	97*	17
COc1ccc(CNc2nc(SC)n[nH]2)cc1OC	-6	0.9	0.6	36	6	7
COc1cccc(Cn2nnc3c(=O)[nH]c(C4CCCN(C(=O)c5ccccc5Cl)C4)nc32)c1 (configuration not stated)	5	0.2	0.6	39	83*	3
CCOc1ccccc1-n1c(COc2ccc(C)cc2)nnc1SCC(N)=O	-7	0.8	0.7	27	17	2
CCCCNC(=O)CC1C(=O)N(Cc2ccccc2)C(C)c2nc3ccccc3n21 (configuration not stated)	2	0.7	0.3	71*	33	11
